Consider 25 molecules from PubChem BioAssay.

The assay is described as follows: compound effects on differentiated 3T3-L1 adipocyte viability – cell-based, 3T3-L1 adipocytes, calcein-AM fluorescence, 48 h, basal, profiling panel (AID 1163). Note: test concentration not given here. To be noted: 3T3-L1 adipocytes viability, higher = more signal.
For `CC(C)C[C@@H]1NC(=O)[C@H]2C[C@@H](C(=O)NCCCCCCN(C)C)[C@@H](c3ccc(O)cc3)N2C1=O`, the z-score is -0.0009.
In the case of `CCN(CC)c1ccc(N2CC=CC34O[C@@H]5/C=C\CCC(C)OC(=O)C5[C@H]3C(=O)N(C(CO)C(C)C)[C@@H]4C2=O)cc1` (stereo not given in full), the z-score was -1.18.
As for `C=CCNC(=O)[C@H]1[C@@H]2C(=O)O[C@@H](c3ccccc3)[C@@H](c3ccccc3)N2[C@@H](c2ccccc2OCCO)[C@]12C(=O)Nc1ccc(C#CC3=CCCCC3)cc12`, the z-score is 1.04.
On to `CCOC(=O)[C@H]1C/C=C/C[C@H](C(=O)OCC)C(=O)O[C@H]2[C@@H](OC)O[C@H](CO)[C@@H](OC(=O)Nc3cccc(F)c3)[C@@H]2OC1=O`, for which the z-score was -0.502.
Turning to `CCCC[C@H]1OB(O)C[C@H]2C1=C(COc1ccccc1)C[C@H]1C(=O)N(C)C(=O)[C@H]12`, the z-score was 0.0271.
In the case of `OC([C@@H]1CC(c2ccccc2)=NO1)[C@H]1CC(c2ccccc2)=NO1` (stereo not given in full), the z-score was 0.222.
In the case of `CN(C)C(=O)[C@]1(Cc2ccccc2N=[N+]=[N-])N=C(c2ccc(OCCCO)cc2)O[C@@H]1c1ccccc1`, the z-score was -0.958.
With `CCCCCN1CC=CC23O[C@@H]4/C=C\CCCOC(=O)C4[C@H]2C(=O)N(CCCO)[C@@H]3C1=O` (stereo not given in full) the figure was 1.65; with `CC(C)[C@@H](CO)NC(=O)[C@H]1[C@@H](c2ccccc2)N(c2ccccc2)O[C@@H]1C`, -0.159.
With `C=CC[C@@]1(C(=O)N(C)C)N=C(c2ccc(OCCCO)cc2)O[C@@H]1c1ccccc1N=[N+]=[N-]` the figure was -0.423.
For `C=C(C)C1C(=C)CN([C@H](CO)c2ccccc2)C1=O` (stereo not given in full) the value was 0.783.
Consider `O=C(O)[C@@]1(CCS(=O)(=O)c2ccccc2)COC(c2ccc(OCCCO)cc2)=N1`, for which the z-score is -0.664.
With `COC(=O)[C@@]1(Cc2ccc(OC)cc2)[C@H]2c3cc(C(=O)N(C)C)n(CCN4CNCC4=O)c3C[C@H]2CN1C(=O)c1ccccc1` the figure was -0.261; with `[N-]=[N+]=NCc1ccccc1[C@@H]1OC(c2ccc(OCCCO)cc2)=N[C@]1(Cc1ccccc1N=[N+]=[N-])C(=O)N1CCOCC1`, -0.259; with `CN(C)CCCCCCNC(=O)[C@@H]1C[C@@H]2C(=O)N[C@@H](CCCCN)C(=O)N2[C@@H]1c1cccc(OCCO)c1`, 0.565.
For `CN1C(=O)C2C=CC(C(O)C3=C[C@H]4C[C@@H](C3)C4(C)C)N(Nc3ccccc3)C2C1=O` (stereo not given in full) the value was -0.893; for `COC(=O)c1c(CC[C@@H](CO)NC(=O)N[C@H](Cn2cc(Cc3ccccc3)nn2)C(C)C)oc(C(C)=O)c1C(=O)OC`, 1.62; for `CN(C)CCCNC(=O)[C@@]1(c2ccc([N+](=O)[O-])cc2)CC(=O)N(C2CCCCC2)[C@@H]1c1ccc(CO)cc1`, -0.272.
For `C=CCN1C(=O)[C@@]2(O[C@@H](CCO)[C@H]([Si](C)(C)c3ccc(OC)cc3)[C@H]2C)c2cc(NC(=O)c3ccc(OC)cc3)ccc21` the value was -0.196; for `COc1ccc([C@H]2C[C@H]3C(Br)=C[C@@H]2C(=O)[C@]32CO2)cc1`, 0.0531; for `COc1ccc(C(=O)Nc2ccc(CN3C(=O)[C@@]4(O[C@@H](CC(=O)N5CCC[C@H]5CO)[C@H]([Si](C)(C)c5ccc(OC)cc5)[C@H]4C)c4ccccc43)cc2)cc1`, 0.0638.
For `COCCOC(=O)N1C(=O)[C@@]2(c3cc(C#CC4=CCCCC4)ccc31)[C@H](C(=O)Nc1nc3ccccc3s1)[C@H]1C(=O)O[C@H](c3ccccc3)[C@H](c3ccccc3)N1[C@@H]2c1ccc(OCCO)cc1`, the z-score was 0.747.
As for `C=CCOC(=O)[C@H]1[C@@H]2C(=O)O[C@@H](c3ccccc3)[C@@H](c3ccccc3)N2[C@@H](c2ccc(OCCOC(=O)[C@H]3C[C@H]4C(=O)N5CCC[C@H]5C(=O)N4[C@H]3c3ccc(O)cc3)cc2)[C@]12C(=O)Nc1ccccc12`, the z-score is 1.46.
With `C=C(CCCC)/C(=C/C[C@@H](OC(C)=O)c1ccccc1OCCO)c1cnc2ccccc2c1` the figure was 1.79; with `Cc1ccc(C(C)CC(O)C2C=CC3C(=O)N(c4ccccc4)C(=O)C3N2Nc2ccc([N+](=O)[O-])cc2)o1` (stereo not given), 0.0852.
